# Measured values taken from article PMC5540273 (PLoS ONE, 2017).
# Where two headings read alike, the source gives them in different places.
# Legend:
# [1] = system: RIPK2; conditions: concentration: 1 μM, replicates: in singlicate; n = 1
# [2] = system: RIPK4; conditions: concentration: 1 μM, replicates: in singlicate; n = 1
# [3] = system: RIPK5; conditions: concentration: 1 μM, replicates: in singlicate; n = 1
# [4] = system: ROCK1; conditions: n = 1
# [5] = system: ROCK2; conditions: concentration: 1 μM, replicates: in singlicate; n = 1
# [6] = system: ROS1; conditions: concentration: 1 μM, replicates: in singlicate; n = 1
# [7] = system: RPS6KA4(Kin.Dom.1-N-terminal); conditions: concentration: 1 μM, replicates: in singlicate; n = 1
# [8] = system: RPS6KA4(Kin.Dom.2-C-terminal); conditions: concentration: 1 μM, replicates: in singlicate; n = 1
# [9] = system: RPS6KA5(Kin.Dom.1-N-terminal); conditions: concentration: 1 μM, replicates: in singlicate; n = 1
# [10] = system: RPS6KA5(Kin.Dom.2-C-terminal); conditions: concentration: 1 μM, replicates: in singlicate; n = 1
# [11] = concentration: 1 μM, replicates: in singlicate
# 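Also: KINOMEscan kinase panel screen.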
SMILES,%Inh [1] [%],%Inh [2] [%],%Inh [3] [%],"%Inh [4, 11] [%]",%Inh [5] [%],%Inh [6] [%],%Inh [7] [%],%Inh [8] [%],%Inh [9] [%],%Inh [10] [%],%Inh ([4]; 1 µM) [%]
CCc1nc(-c2cccc(C)c2)c(-c2ccncc2)s1,76,7,0,0,0,11,2,0,0,18,
Nc1ncnc2c1ncn2-c1cccc2ccccc12 [SKF-97184],7,8,5,67,0,0,10,0,10,2,
Cc1nn2c(=O)cc(N3CCOCC3)nc2n1Cc1cccc(Cl)c1Cl [GSK2342769],10,9,0,0,0,0,0,0,16,0,
COc1cc(Nc2nccc(N3CCC(NC(=O)C4COc5ccccc5O4)C3)n2)cc(OC)c1OC (stereo not drawn) [GSK1379761],0,0,0,26,37,54,0,0,0,0,
Cc1cc(Nc2nc(-c3cccc(C)n3)nc3ccccc23)ccn1 [GW872411],14,0,0,27,0,0,2,0,0,16,
COc1cc(Nc2nccc(N3CCC(NC(=O)C(C)c4ccc(Cl)cc4)C3)n2)cc(OC)c1OC (stereo not drawn) [GSK1379757],0,0,16,0,0,31,0,0,0,0,
COc1ccc(-c2coc3ccc(-c4nnc(SCc5cccc(C#N)c5)o4)cc23)cc1,12,16,12,0,24,18,0,13,29,0,
COC(=O)c1c(-c2ccccc2)c2cc(Br)ccc2c(=O)n1Cc1ccc(S(C)(=O)=O)cc1,0,46,20,23,0,0,0,21,24,3,
Cc1ccc(Oc2ccc(Nc3ncnc4cc[nH]c34)cc2C)cn1,8,36,14,0,0,11,0,1,16,2,
CN(C)c1cc(-c2ccc3c(N)n[nH]c3c2)nc(N)n1 [GSK2219329],0,15,0,0,0,10,8,0,18,0,
CCc1ccc(-c2ccc3c(c2)-c2nn(C)cc2S(=O)(=O)N3C)cc1,0,0,0,0,0,0,0,0,0,0,
O=C1NC(=O)C(c2ccccc2)=C1Nc1cccc(O)c1 [SB-390534],8,1,26,0,0,24,0,7,0,0,
C[C@@H]1CC[C@H](C(=O)NC2CCCCC2)CN1c1cc(-c2ccc3c(N)n[nH]c3c2)nc(N)n1 [GSK2291363],5,29,0,94.4,93.1,28,5,0,32,0,
COc1ccc(-c2cc3c(C)nc(N)nc3n([C@H]3CC[C@H](O)CC3)c2=O)cn1,0,0,0,0,0,0,5,0,0,0,
CCCC(=O)Nc1n[nH]c2ncc(-c3cccc4ccccc34)cc12 [SB-642057],28,36,10,0,3,0,14,0,16,0,
Cc1nc(N(C)[C@H]2CN(C(=O)CC#N)CC[C@H]2C)c2cc[nH]c2n1,0,17,17,2,0,0,0,10,0,9,
CN1C(=O)C(Nc2cc(Cl)c(O)c(Cl)c2)=C(c2ccc(Cl)cc2)C1=O [SB-404321],0,32,0,6,0,0,0,0,0,0,
Cn1c(=O)c(F)c(Nc2ccc(I)cc2F)c2c(=O)n(OC[C@H](O)CO)cnc21,15,3,0,0,0,0,25,0,0,9,
COc1ccc(Nc2nccc(N3CCC(NS(=O)(=O)c4ccc(NC(C)=O)cc4)C3)n2)cc1 (stereo not drawn) [GSK1379729],100,0,0,36,18,3,0,0,27,0,
CCC(=O)c1c(-c2ccccc2)c2cc(Cl)ccc2c(=O)n1Cc1cc(S(C)(=O)=O)n(CC(N)=O)n1,0,0,0,0,0,0,0,0,30,22,
CN1C(=O)C(Nc2ccccc2)=C(c2ccccc2)C1=O [SB-300079],0,5,25,7,43,0,8,0,0,9,
COc1cc(Nc2ccnc3ccc(C(F)(F)F)cc23)cc(OC)c1OC [GW577382],64,1,0,0,15,9,10,0,6,13,
Cl.c1ccc(Cn2cnc3cc(Nc4ncnc5ccccc45)ccc32)cc1 [GW272142],0,12,5,4,2,6,6,0,0,7,

SMILES,%Inh [1] [%],%Inh [2] [%],%Inh [3] [%],"%Inh [4, 11] [%]",%Inh [5] [%],%Inh [6] [%],%Inh [7] [%],%Inh [8] [%],%Inh [9] [%],%Inh [10] [%],%Inh ([4]; 1 µM) [%]
COc1cccc(-n2cnc3c(N)ncnc32)c1 [SKF-97416],1,43,18,66,60,0,19,7,0,0,
COc1cc2ncn(-c3cc(OCc4ccncc4)c(C(N)=O)s3)c2cc1OC [GSK336313],13,22,1,0,0,28,19,0,4,4,
Cl.NS(=O)(=O)c1cccc(Nc2cc(-c3ccc(F)cc3)n[nH]2)c1 [GW824645],0,15,22,0,18,11,17,0,0,3,
CCCNC(=O)Nc1ccc(Oc2ncnc3ccn(C)c23)cc1,0,13,34,0,6,0,0,0,23,6,
O=C(Nc1n[nH]c2nc(-c3ccccc3)c(Cl)cc12)C1CC1 [SB-734909],0,10,16,24,6,0,0,0,0,0,
COC(=O)c1c(-c2ccccc2)c2cc(C)ccc2c(=O)n1Cc1ccccc1,0,0,0,0,0,0,0,0,10,0,
Cc1cccc(-c2cc(-c3c[nH]nc3-c3ccccn3)ccn2)c1 [GW679395],36,12,6,0,10,0,1,0,0,37,
O=C(NCc1cccs1)c1cc(C(=O)c2c(Cl)cccc2Cl)c[nH]1 [GW823670],8,0,0,45,0,0,22,0,0,15,
Nc1n[nH]c2nnc(-c3ccccc3)c(-c3ccccc3)c12 [GW554060],0,0,0,31,31,14,10,0,12,0,
Nc1ncnc2c1ncn2-c1ccc(Cl)cc1 [AH2635],2,2,0,30,0,23,20,0,0,8,
O=c1cc(N2CCOCC2)nc2n(Cc3ccc(F)c(Cl)c3)ccn12 [GSK2297099],0,27,0,0,0,0,4,0,16,27,
COc1ccc(-c2cc3c(C)nc(N)nc3n([C@H]3CC[C@H](OCCO)CC3)c2=O)cn1,0,0,0,0,0,9,0,0,0,0,
CCS(=O)c1ccc(-c2coc3ccc(-c4nnc(C)o4)cc23)cc1 (stereo not drawn),0,7,0,0,28,15,24,11,2,0,
OCCCNc1nccc(-c2c(-c3cccc(C(F)(F)F)c3)nn3cc(C(F)(F)F)ccc23)n1 [GW630813],14,0,0,11,24,0,0,0,0,16,
CCC(=O)c1c(-c2ccccc2)c2cc(Cl)ccc2c(=O)n1Cc1cc(C(=O)NC2CC2)n(C)n1,0,0,18,11,0,0,0,6,15,1,
O=C(Nc1n[nH]c2nc(-c3ccccc3)c(Br)cc12)C1CC1 [SB-708998],5,0,0,7,0,0,4,0,28,0,
COc1cc2nccc(Nc3ccc(OCc4ccc(NC(C)=O)cc4)cc3)c2cc1OC.Cl [GW440135],61,0,0,13,6,0,0,0,0,12,
CC(C)(C)c1ccc(C(=O)Nc2cn3cc(-c4ccccc4)ccc3n2)cc1,16,0,2,0,63,0,6,0,0,18,
Cc1ccccc1COc1cc(-n2cnc3cc(Cl)ccc32)sc1C(N)=O [GW813349],12,15,0,8,6,0,10,22,0,5,
CCC(=O)c1c(-c2ccccc2)c2cc(Cl)ccc2c(=O)n1Cc1cc(S(C)(=O)=O)n(CCC(C)(C)O)n1,14,0,3,16,0,14,3,12,20,1,
COc1ccc(-n2cnc3c(N)ncnc32)cc1 [SKF-97236],15,9,10,5,20,0,12,0,15,0,
COc1cc(OC)cc(-c2cc3cnc(N)nc3nc2NC(=O)NC(C)(C)C)c1,0,0,0,0,0,0,16,0,5,0,
COc1cc2nccc(Nc3cccc(Oc4ccccc4)c3)c2cc1OC.Cl [GW284543],80,0,0,20,51,31,15,0,0,0,

SMILES,%Inh [1] [%],%Inh [2] [%],%Inh [3] [%],"%Inh [4, 11] [%]",%Inh [5] [%],%Inh [6] [%],%Inh [7] [%],%Inh [8] [%],%Inh [9] [%],%Inh [10] [%],%Inh ([4]; 1 µM) [%]
Fc1cccc(CSc2nnc(-c3ccc4c(c3)CCO4)o2)c1,12,0,0,12,0,0,0,4,16,9,
Nc1nc(-c2ccccc2F)c(-c2ccnc3ccccc23)s1 [GW560459],98,0,0,14,24,4,3,0,10,1,
Cc1nnc(-c2ccc(C)c(-c3ccc(C(=O)O)cc3)c2)o1 [GW608005],0,9,0,0,0,0,0,0,9,0,
Cc1nnc(-c2ccc3ncn(-c4ccc(S(C)=O)cc4)c3c2)o1 (stereo not drawn),19,0,0,0,16,0,0,0,3,4,
CCn1c(-c2nonc2N)nc2ccccc21 [SB-693162/GW549034],0,6,53,,76,0,0,40,0,0,78
Cc1ccc(-c2ccc3c(ccc4sc5c(c43)NC[C@@H](C)N=C5N(C)C)n2)cn1,0,0,0,0,0,0,0,0,0,0,
COc1cc2ncn(-c3cc(OCc4ccc(S(C)(=O)=O)cc4)c(C(N)=O)s3)c2cc1OC [GW869979],0,35,3,45,32,0,0,38,0,14,
COc1cc2ncn(-c3cc(OCCCc4ccccc4)c(C(N)=O)s3)c2cc1OC [GSK205189],20,0,0,0,0,13,5,0,0,0,
CCS(=O)(=O)c1ccc(OC)c(Nc2ncc(-c3ccc(F)cc3)o2)c1.Cl [GW591947],19,0,0,20,16,0,25,0,27,0,
COc1cccc(C2=C(N(C)c3ccccc3)C(=O)NC2=O)c1 [SB-334865],17,19,0,0,12,0,8,0,20,0,
O=C(Nc1n[nH]c2cc(-c3ccccc3F)ccc12)C1CC1 [SB-733371],11,13,0,0,0,4,0,0,0,0,
Cc1c(Cn2c(C)nn3c(=O)cc(N4CCO[C@H](C)C4)nc23)cccc1C(F)(F)F [GSK2373690],4,0,0,7,0,4,16,0,27,15,
Nc1nc(N)c2nc(-c3ccccc3)[nH]c2n1 [SKF-12778],10,66,0,26,24,10,11,0,9,0,
COC(=O)c1c(-c2ccccc2)c2cc(Br)ccc2c(=O)n1Cc1ccc(NC(=O)CCC(=O)O)cc1,12,20,21,8,0,0,0,9,23,0,
Nc1nccc2scc(-c3ccc4c(c3)CCN4C(=O)Cc3ccccc3)c12 [GSK2576924],58,3,12,0,38,18,13,0,25,14,
CCC(=O)c1c(-c2ccccc2)c2cc(Cl)ccc2c(=O)n1Cc1cc(S(C)(=O)=O)n(CC(F)F)n1,2,0,18,0,0,0,0,0,0,0,
CCn1c(-c2ccoc2)nc2cnccc21 [SB-733887],6,30,0,0,23,0,0,0,9,0,
COc1ccc(CNC(=O)NC2CCN(c3ccnc(Nc4ccc(F)cc4)n3)C2)cc1 (stereo not drawn) [GSK1379706],19,0,15,29,27,12,0,0,13,27,
O=C(Nc1ccc2c(c1)OCO2)NC1CCN(c2ccnc(NCc3ccc(F)cc3)n2)CC1 [GSK1379859],10,0,10,74,47,0,13,0,9,0,
CCC(=O)c1c(-c2ccccc2)c2cc(Cl)ccc2c(=O)n1Cc1ccc(C(=O)O)cc1,0,0,5,0,0,0,0,7,0,0,
COc1cccc(C2=C(Nc3cccc(C(=O)O)c3)C(=O)NC2=O)c1 [SB-390770],7,0,0,25,7,32,0,0,32,0,
Nc1ncnc2c1ncn2-c1cccc(F)c1 [SKF-97560],100,29,26,38,28,4,0,45,0,3,
COc1cc2ncn(-c3cc(OCc4ccncc4Br)c(C(N)=O)s3)c2cc1OC [GW854278],26,0,9,11,0,6,2,0,0,7,
